Assay results published in PubChem BioAssay (NCI).
The panel holds about 79,000 compounds, 15% with a hit somewhere; the sample as a whole holds those more often. Values without a mark were called inactive. Activity calls are given as the source filed them. No stated cut-off is given here; in the data, active means growth inhibition above about 70%; inactive means the rest.

What was measured:
[1] = NCI Yeast Anticancer Drug Screen. Data for the rad50 strain (AID 155);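 further: 0% = growth of vehicle-only cultures of the same strain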; settings: S. cerevisiae rad50 strain growth inhibition, active compounds read high
Procedure, shortened: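 Relative growth inhibition (compound vs vehicle) was measured in yeast with a defined repair-gene alteration.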

[2] = NCI Yeast Anticancer Drug Screen. Data for the mec2-1 strain (AID 157); settings: S. cerevisiae mec2-1 strain, active compounds read high
Procedure, shortened: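 Using mec2-1 yeast: add compound, measure growth, express inhibition versus vehicle-treated cultures.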

[3] = NCI Yeast Anticancer Drug Screen. Data for the sgs1 mgt1 strain (AID 161);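 further: 0% = growth of cultures given vehicle only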; settings: S. cerevisiae sgs1 mgt1 strain, active compounds read high
Procedure, shortened: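 Growth of a repair-deficient yeast mutant was monitored after compound treatment and expressed as inhibition relative to vehicle-treated cultures.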

[4] = NCI Yeast Anticancer Drug Screen. Data for the cln2 rad14 strain (AID 165);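 further: 0% = growth equal to vehicle treated cultures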; settings: S. cerevisiae cln2 rad14 strain, active compounds read high
Procedure, shortened: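 Yeast strain cln2 rad14, bearing defects in cell cycle control and DNA repair, serves as the test system; values reflect growth inhibition compared with vehicle.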

[5] = NCI Yeast Anticancer Drug Screen. Data for the bub3 strain (AID 167); settings: S. cerevisiae bub3 mutant strain, active compounds read high
Procedure, shortened: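 Screening used yeast with an engineered genetic alteration affecting cell cycle control. Compound-exposed cultures were compared with vehicle cultures, and reduced growth was taken as inhibition.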

[6] = NCI Yeast Anticancer Drug Screen. Data for the mlh1 rad18 strain (AID 175); settings: S. cerevisiae mlh1 rad18 strain growth inhibition, active compounds read high
Procedure, shortened: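 Steps: expose repair-defective yeast to compound; measure growth; express inhibition against vehicle-treated controls.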

[7] = at 5.0 µM (retest, dose inferred, filed as 0.5)
[8] = at 50.0 µM (retest, dose inferred, filed as 5.0)

Row | Compound | growth inhibition [1, 7] | growth inhibition [1, 8] | growth inhibition ([1]; at 50.0 µM) | growth inhibition [2, 7] | growth inhibition [2, 8] | growth inhibition ([2]; at 50.0 µM) | growth inhibition [3, 7] | growth inhibition [3, 8] | growth inhibition ([3]; at 50.0 µM) | growth inhibition [4, 7] | growth inhibition [4, 8] | growth inhibition ([4]; at 50.0 µM) | growth inhibition [5, 7] | growth inhibition [5, 8] | growth inhibition ([5]; at 50.0 µM) | growth inhibition [6, 7] | growth inhibition [6, 8] | growth inhibition ([6]; at 50.0 µM)
1 | O=C(O)C1CCC(CC2CC3CCC2C3)CC1 (stereo unspecified) | -146% | 79% (active) | 74.7% (active) | -54% | 54% | 88.5% (active) | -58% | 85% (active) | 41.8% | -79% | 65% | 44.2% | -73% | 69% | 73.3% (active) | -125% | 86% (active) | 53.8%
2 | CCOc1ccc(C(=O)CCN2CCOCC2)cc1 | 8% | 40% | 77.5% (active) | 14% | 27% | 42.1% | 20% | 53% | 57% | 15% | 59% | 52.9% | 14% | 46% | 46% | 6% | 35% | 55.3%
3 | O=C(C[n+]1cccc2ccccc21)c1ccc(-c2ccc(C(=O)C[n+]3cccc4ccccc43)cc2)cc1 | 3% | 32% | 62.2% | 50% | 23% | 50% | 2% | 36% | 46.5% | 2% | 24% | 31.9% | 1% | 44% | 45.6% | 4% | 53% | 86.3% (active)
4 | O=C1CCC(C(c2ccccc2)(c2ccccc2)c2ccccc2)CC1=O (stereo unspecified) | 0% | 99% (active) | -11.1% | -1% | 98% (active) | 16.9% | 0% | 99% (active) | -5.2% | -14% | 99% (active) | 22.5% | -3% | 99% (active) | 0.85% | -1% | 99% (active) | -10.2%
5 | O=[N+]([O-])c1ccccc1OS(=O)(=O)c1ccccc1 | 0% | -2% | -2.5% | -12% | -8% | -1.1% | 4% | 20% | -0.45% | -25% | 36% | 6.4% | -4% | 6% | 14.3% | -6% | 3% | 0.65%
6 | [O-]c1c2cc(-[n+]3c(-c4ccccc4)cc(-c4ccccc4)cc3-c3ccccc3)cc1CO[C@@H](c1ccccc1)[C@H](c1ccccc1)OCCOCCO[C@@H](c1ccccc1)[C@H](c1ccccc1)OC2 | 97% (active) | 95% (active) | 87.5% (active) | 98% (active) | 95% (active) | 91.4% (active) | 98% (active) | 97% (active) | 88.4% (active) | 95% (active) | 97% (active) | 88.6% (active) | 97% (active) | 72% (active) | 89% (active) | 98% (active) | 94% (active) | 29.6%
7 | CCOC(=O)c1ccc2c(c1)Cc1cc([N+](=O)[O-])ccc1-2 | 1% | 65% | 43.6% | -2% | 37% | 15.8% | 7% | 72% (active) | 51% | -97% | 12% | 4.15% | 43% | 89% (active) | 80.8% (active) | 7% | 57% | 58.1%
